In the library only some 1.6% were active in any assay of this set; here they are far more common.
p97 inhibitor – inhibitors of human p97 ATPase, primary screen, biochemical. Transitional endoplasmic reticulum ATPase (Homo sapiens), P55072. recombinant p97 ATPase, Kinase-Glo ATP luminescence, 3 h. inhibition, % at 8 µM. hit rate 0.42% among 220,000. AID 1481, 2009; in the data active = inhibition above about 15%
Wee1 stabilizer – Wee1 degradation inhibitors, primary screen, cell-based, HeLa, Wee1K328M-luciferase, luminescence; reporter increase, % at 5 µM; hit rate 1.2% among 220,000; HeLa Luc-Wee1K328M stability; 100% = proteasome inhibitor MG132 effect; Wee1-like protein kinase (Homo sapiens), P30291;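 active = activation above the mean of all tested compounds plus 3 SD, set per screening run, cut at about 8.8% in these data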;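 also: cells exposed to compound for 20 h before luminescence read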
Target sequence (P30291 whole entry K328M): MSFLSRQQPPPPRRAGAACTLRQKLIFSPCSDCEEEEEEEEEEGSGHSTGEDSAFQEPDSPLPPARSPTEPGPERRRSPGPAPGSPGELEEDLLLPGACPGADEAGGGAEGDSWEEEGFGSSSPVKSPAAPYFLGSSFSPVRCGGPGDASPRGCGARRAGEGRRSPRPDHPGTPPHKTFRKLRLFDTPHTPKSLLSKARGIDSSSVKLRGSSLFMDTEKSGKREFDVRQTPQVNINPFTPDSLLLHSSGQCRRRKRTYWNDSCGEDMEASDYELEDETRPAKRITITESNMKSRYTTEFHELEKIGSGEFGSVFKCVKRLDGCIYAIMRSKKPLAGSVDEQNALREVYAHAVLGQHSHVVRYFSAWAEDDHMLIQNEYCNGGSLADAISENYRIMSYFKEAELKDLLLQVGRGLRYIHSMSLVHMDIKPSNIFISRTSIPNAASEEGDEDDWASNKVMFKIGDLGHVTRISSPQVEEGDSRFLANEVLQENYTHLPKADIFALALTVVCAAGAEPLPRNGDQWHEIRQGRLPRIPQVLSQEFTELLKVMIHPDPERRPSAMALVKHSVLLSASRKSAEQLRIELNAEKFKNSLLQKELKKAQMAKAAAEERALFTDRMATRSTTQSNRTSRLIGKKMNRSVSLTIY
Hsp70 activator – Hsp70 transcriptional activators, primary screen, cell-based, HeLa, Hsp70 promoter luciferase, luminescence, 10 µM; hit rate 0.04% among 200,000; HeLa Hsp70 promoter luciferase reporter; scaled: vehicle 0, proteasome-inhibitor control 100%; activation, % at 10 µM;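 active = activation above the mean across all tested compounds plus 3 SD, cutoff set per campaign, cut at about 5.5% in these data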
HSV augment – enhancers of HSV replication in host cells, fold increase, host cell viability; hit rate 0.005% among 220,000; maximum fold increase; AID 1956, 2009; HSV replication augmentation in cells; in the data active = maximum fold increase above about 1.5; tested in PC3 cells
Redox H2O2 prof – compounds producing H2O2 with reducing agent – biochemical, NIH compound library profiling, artefact control for MLSCN library redox annotation, primary screen; DTT-dependent redox cycling H2O2, phenol red/HRP absorbance; 100% = 100 µM peroxide control, 0% = buffer; activation, % at 10 µM; hit rate 0.03% among 200,000;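 active = activation of at least 50% relative to the plate's high and low controls in the primary single-dose screen; inactive = activation below 50%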;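 also: compound incubated with DTT at 0.8 mM final as the reducing agent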
Numbers stand for hits.

For O=C(N/N=C/c1ccncc1)c1ccccc1 the results were p97 inhibitor inactive, Wee1 stabilizer inactive, Hsp70 activator inactive, HSV augment inactive and Redox H2O2 prof inactive.
For CCn1c(COc2ccc(OC)cc2)nnc1SCc1nc2ccccc2c(=O)[nH]1 the results were p97 inhibitor inactive, Wee1 stabilizer 9.8, Hsp70 activator inactive, HSV augment inactive and Redox H2O2 prof inactive.
COc1nc(N2CCOCC2)nc(-n2cccc2)n1 was read as p97 inhibitor inactive, Wee1 stabilizer 9.2, Hsp70 activator inactive, HSV augment inactive and Redox H2O2 prof inactive.
CSc1nc2n(n1)C(C)C1=C(CCCC1=O)N2 (configuration not stated) was read as p97 inhibitor inactive, Wee1 stabilizer 9.2, Hsp70 activator inactive, HSV augment inactive and Redox H2O2 prof inactive.
`O=C1/C(=C/N(C(=O)c2ccco2)c2ccc(Br)cc2)Sc2ccccc21` gave p97 inhibitor inactive, Wee1 stabilizer inactive, Hsp70 activator inactive, HSV augment inactive and Redox H2O2 prof inactive.
`O=C(N/N=C/c1ccccc1OC(F)F)c1cc(-c2ccncc2)nc2ccccc12` gave p97 inhibitor inactive, Wee1 stabilizer 11, Hsp70 activator inactive, HSV augment inactive and Redox H2O2 prof inactive.
`CCOC(=O)CNC(=S)N(CCCN1CCCCC1)Cc1cccs1` gave p97 inhibitor inactive, Wee1 stabilizer 9.8, Hsp70 activator inactive, HSV augment inactive and Redox H2O2 prof inactive.
For O=C(NC(=S)Nc1cccc2ncccc12)c1ccco1 the results were p97 inhibitor inactive, Wee1 stabilizer inactive, Hsp70 activator inactive, HSV augment inactive and Redox H2O2 prof inactive.
CCOC(=O)C1=C(C)NC(C)=C(C(=O)OCC)C1c1ccccc1/C=C/C(=O)OC(C)(C)C was read as HSV augment inactive.
O=C(O)c1ccc(-c2nc(-c3ccccc3)cs2)cc1 was read as p97 inhibitor inactive, Wee1 stabilizer 9.6, Hsp70 activator inactive, HSV augment inactive and Redox H2O2 prof inactive.
Screening COc1ccc(C(=O)N/N=C\c2coc3ccccc3c2=O)cc1 returned p97 inhibitor inactive, Wee1 stabilizer inactive and HSV augment inactive.
Screening COc1cccc(CNS(=O)(=O)c2ccc3c(c2)CCN3C(=O)C2CC2)c1 returned p97 inhibitor inactive, Wee1 stabilizer 9.2, Hsp70 activator inactive, HSV augment inactive and Redox H2O2 prof inactive.
COc1cnn(-c2cc(Oc3ccc(C)cc3)ncn2)c(=O)c1Cl was read as p97 inhibitor inactive, Wee1 stabilizer inactive, Hsp70 activator inactive, HSV augment inactive and Redox H2O2 prof inactive.
O=C1NC(=Nc2ccc(Cl)cc2)SC1Cc1cc(Cl)ccc1Cl (configuration not stated) was read as p97 inhibitor inactive, Wee1 stabilizer 9.0, Hsp70 activator inactive and Redox H2O2 prof inactive.
O=C(COc1ccccc1C(=O)N/N=C\c1ccc(O)c(O)c1)N/N=C/c1ccc(O)c(O)c1 was read as p97 inhibitor 19, Wee1 stabilizer inactive, Hsp70 activator inactive and Redox H2O2 prof inactive.
`COc1cc(C)ccc1OCCCOc1ccccc1Cl` gave p97 inhibitor inactive, Wee1 stabilizer inactive, Hsp70 activator inactive, HSV augment inactive and Redox H2O2 prof inactive.
`CCN(CC)CCSc1nc(O)c(-c2ccccc2)c(=O)n1-c1ccccc1` gave p97 inhibitor inactive, Wee1 stabilizer inactive, Hsp70 activator inactive, HSV augment inactive and Redox H2O2 prof inactive.
For O=C(O)CS(=O)CC(=O)NCc1cccc(C(F)(F)F)c1 (configuration not stated) the results were p97 inhibitor inactive, Wee1 stabilizer inactive, Hsp70 activator inactive, HSV augment inactive and Redox H2O2 prof inactive.
`C=CCNc1nc(Cl)ncc1F` gave p97 inhibitor inactive, Wee1 stabilizer inactive, Hsp70 activator inactive, HSV augment inactive and Redox H2O2 prof inactive.
O=C(Nc1ccccc1)C1=C[C@@H](C2CC2)C[C@@H](OCCCCO)O1 was read as p97 inhibitor inactive, Wee1 stabilizer inactive, Hsp70 activator inactive, HSV augment inactive and Redox H2O2 prof inactive.
`COc1ccc(-c2cc(-c3ccccc3)n[nH]2)c(O)c1` gave p97 inhibitor inactive, Wee1 stabilizer 10, Hsp70 activator inactive, HSV augment inactive and Redox H2O2 prof inactive.
Cc1ccccc1C(=O)NNc1ncnc2c1cnn2C was read as p97 inhibitor inactive, Wee1 stabilizer inactive, Hsp70 activator inactive, HSV augment inactive and Redox H2O2 prof inactive.
For O=C(c1ccco1)N1CCN(C/C=C/c2ccccc2)CC1 the results were p97 inhibitor inactive, Wee1 stabilizer inactive, Hsp70 activator inactive, HSV augment inactive and Redox H2O2 prof inactive.
COc1ccccc1OCCOCCOc1ccc(C)cc1[N+](=O)[O-] was read as p97 inhibitor inactive, Wee1 stabilizer inactive, Hsp70 activator inactive, HSV augment inactive and Redox H2O2 prof inactive.
Cn1cc(Br)c(C(=O)Nc2sc3c(c2C#N)CCC3)n1 was read as p97 inhibitor inactive, Wee1 stabilizer 10 and HSV augment inactive.
For Cc1nc(-c2ccccc2OC(F)(F)F)[nH]c(=O)c1Cl the results were p97 inhibitor inactive, Wee1 stabilizer 9.2 and HSV augment inactive.
For O=C(CN(c1ccccc1)S(=O)(=O)c1ccccc1)N1CCOCC1 the results were p97 inhibitor inactive, Wee1 stabilizer inactive, Hsp70 activator inactive, HSV augment inactive and Redox H2O2 prof inactive.
For CSCCC(NC(=O)OC(C)(C)C)C(=O)Oc1ccc2c(=O)c(-c3ccc4c(c3)OCCO4)coc2c1 (configuration not stated) the results were p97 inhibitor inactive, Wee1 stabilizer 9.9, Hsp70 activator inactive, HSV augment inactive and Redox H2O2 prof inactive.
O=C(O)COc1ccccc1/C=N/NC(=O)c1cc(-c2ccccc2)nc2ccccc12 was read as p97 inhibitor inactive, Wee1 stabilizer inactive and HSV augment inactive.
`COc1cc(/C=N/NC(=O)C(=O)NCc2ccco2)cc(Cl)c1O` gave p97 inhibitor inactive, Wee1 stabilizer inactive and HSV augment inactive.
For CC(C)OC(=O)CCCCCN1C(=O)CSC1=S the results were p97 inhibitor inactive, Wee1 stabilizer 9.0, Hsp70 activator inactive, HSV augment inactive and Redox H2O2 prof inactive.
For C=CCSc1nc2ccccc2n1C(=O)/C=C/c1cc(OC)c(OC)c(OC)c1 the results were p97 inhibitor inactive, Wee1 stabilizer inactive, Hsp70 activator 9.7 and Redox H2O2 prof inactive.
